Results filed as inconclusive are left out. The source made the active and inactive calls. Unless noted, calls follow the shape of the full dose curve.
Columns and labels:
[1] = qHTS for Inhibitors of the Functional Ribonucleoprotein Complex (vRNP) of Lassa (LASV) Arenavirus: Viability assay - alamar blue signal for LASV Primary Screen (AID 1347083; calls by dose curve; tested in HEK293 reporter line; also: nearly all actives have a fitted effect of over 80% in size; also: potency is read from the fitted curve at half-maximal effect)
[2] = qHTS for Inhibitors of the Functional Ribonucleoprotein Complex (vRNP) of Lymphocytic Choriomeningitis Arenaviruses (LCMV): Viability assay - alamar blue signal for LCMV Primary Screen (AID 1347085; calls by dose curve; tested in HEK293 reporter line; also: nearly all actives have a fitted effect of over 80% in size; also: potency is read from the fitted curve at half-maximal effect)
[3] = target: Nucleoprotein (Lymphocytic choriomeningitis virus (strain Armstrong)) (UniProt P09992); test: qHTS for Inhibitors of the Functional Ribonucleoprotein Complex (vRNP) of Lymphocytic Choriomeningitis Arenaviruses (LCMV): LCMV Primary Screen - GLuc reporter signal (AID 1347086); also: nearly all actives have a fitted effect of over 70% in size; also: potency is read from the fitted curve at half-maximal effect; as to activity change, negative = inhibition: % is scaled to controls: 0 for no effect and ±100 for the full control effect
Nucleoprotein (Lymphocytic choriomeningitis virus (strain Armstrong)), sequence (P09992 whole entry, looked up): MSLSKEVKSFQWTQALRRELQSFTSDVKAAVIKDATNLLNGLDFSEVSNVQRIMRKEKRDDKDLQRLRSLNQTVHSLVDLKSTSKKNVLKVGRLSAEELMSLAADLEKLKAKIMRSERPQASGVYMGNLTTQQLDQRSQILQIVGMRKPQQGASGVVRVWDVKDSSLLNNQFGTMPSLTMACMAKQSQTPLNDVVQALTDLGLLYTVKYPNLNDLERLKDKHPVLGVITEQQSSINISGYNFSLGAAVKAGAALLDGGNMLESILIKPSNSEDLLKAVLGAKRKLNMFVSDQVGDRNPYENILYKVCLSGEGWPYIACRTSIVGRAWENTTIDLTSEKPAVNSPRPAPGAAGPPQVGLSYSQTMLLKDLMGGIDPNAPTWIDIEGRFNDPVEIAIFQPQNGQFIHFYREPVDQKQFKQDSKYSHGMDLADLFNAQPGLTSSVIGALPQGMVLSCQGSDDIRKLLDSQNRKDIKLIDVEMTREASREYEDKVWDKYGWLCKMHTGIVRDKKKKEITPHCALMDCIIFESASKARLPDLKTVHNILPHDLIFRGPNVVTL

[4] = Confirmatory qHTS to identify inhibitors of SARS-CoV-2 cell entry (AID 1645844); also: potency is read from the fitted curve at half-maximal effect; nearly all actives have a fitted effect of over 45% in size
Summary of the method: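 HEK293-ACE2 cells were pretreated 1 h with compound, then infected with MLV-based pseudoparticles bearing C-terminally truncated Wuhan-Hu-1 spike for 48 h at 37C; luciferase luminescence normalized to spike PP and bald PP wells.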

[5] = Cytotoxicity counterscreen for inhibitors of SARS-CoV-2 cell entry (AID 1645845); also: nearly all actives have a fitted effect of over 50% in size; also: potency is read from the fitted curve at half-maximal effect
Summary of the method: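 HEK293-ACE2 cells (Expi293F stably expressing human ACE2) seeded overnight, then compound for 1 h plus 48 h at 37C. Viability as ATP content by luminescence; normalized to wells with cells and media-only wells.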

[6] = Primary qHTS to identify inhibitors of SARS-CoV-2 cell entry (AID 1645846); conditions: activity change, negative = inhibition: at 57.1 µM (top of the series) unless noted; also: nearly all actives have a fitted effect of over 45% in size; also: potency is read from the fitted curve at half-maximal effect
Summary of the method: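 HEK293-ACE2 (Expi293F, stable hACE2), 1500 cells/well, o/n 37C; cpd 23 nL pin, 1 h; MLV-PP w/ SARS-CoV-2-S (Wuhan-Hu-1, Δ19 C-term); 48 h 37C; Bright-Glo luminescence; normalized vs S-PP and bald PP.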

[7] = VSVG counterscreen qHTS to identify inhibitors of SARS-CoV-2 cell entry (AID 1645847); also: potency is read from the fitted curve at half-maximal effect; nearly all actives have a fitted effect of over 65% in size
Summary of the method: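 Expi293F/hACE2 cells, overnight plating; cpd 1 h, 37C/5% CO2; + VSV-G PP (MLV pseudotyping), 48 h; supernatant removed, Bright-Glo luciferase read. Norm: VSV-G PP and bald PP wells.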

[8] = Confirmatory qHTS for VERO E6 Cytotoxicity Assay: Counterscreen for SARS-CoV-2 CPE Assay (AID 1508605); also: % is scaled to controls: 0 for no effect and ±100 for the full control effect; nearly all actives have a fitted effect of over 60% in size
[9] = Confirmatory qHTS for activators (rescue) of SARS-CoV-2 Cytopathic Effect (CPE) (AID 1508606); also: nearly all actives have a fitted effect of over 70% in size; also: potency is read from the fitted curve at half-maximal effect
[10] = Validation screen for inhibitors of Lassa infection (AID 463096); also: potency is read from the fitted curve at half-maximal effect; as to activity change, negative = inhibition: % is scaled to controls: 0 for no effect and ±100 for the full control effect
[11] = Inducers of the Endoplasmic Reticulum Stress Response (ERSR) in human glioma: Validation (AID 504836; active = well fitted curve in the direction sought with a large enough effect; an effect the other way counts as inactive or inconclusive; also: 0% is about no effect)
Summary of the method: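 Stably transfected U87-MG glioma cells carrying a GRP78-based luciferase sensor; 16 h compound incubation. Luminescence end-point read 10 min after Bright-Glo addition at room temperature.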

[12] = qHTS profiling of the MIPE4 collection as inhibitors of Plasmodium falciparum (3D7) proliferation (AID 743344; call rule not given here;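 also: scaled between DMSO vehicle wells and 0.29 µM artemisinin as full inhibition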); conditions: P. falciparum 3D7 in erythrocytes, SYBR Green DNA fluorescence, 72 h; at 28.5 µM (top of the series) unless noted
Summary of the method: (§1)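 Erythrocytes infected with P. falciparum (0.3% parasitemia, 2.5% hematocrit) incubated with compounds 72 h at 37 C, 5% CO2. Lysis with saponin/Triton buffer containing SYBR Green I, overnight at room temperature in the dark; DNA fluorescence (485/535 nm) normalised to 0.29 uM artemisinin and DMSO.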

[13] = qHTS profiling of the MIPE4 collection as inhibitors of Plasmodium falciparum (HB3) proliferation (AID 743347; call rule not given here;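 also: plate controls were DMSO vehicle wells for no effect and artemisinin wells for full effect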); conditions: P. falciparum HB3 in erythrocytes, SYBR Green DNA, 72 h; at 28.5 µM (top of the series) unless noted
Summary of the method: as §1

[14] = Primary qHTS for inhibitors of SARS-S pseudo-typed particle cell entry (AID 1479145); also: nearly all actives have a fitted effect of over 45% in size
[15] = Primary qHTS for Huh7 cytotoxicity: counterscreen for inhibitors of MERS-S pseudotyped particle cell entry (AID 1479147); conditions: outcome: dose series up to 57.1 µM unless noted
[16] = Primary qHTS for inhibitors of MERS-S pseudo-typed particle cell entry (AID 1479149); also: nearly all actives have a fitted effect of over 60% in size
[17] = Primary qHTS for Vero E6 cytotoxicity: counterscreen for inhibitors of SARS-S pseudo-typed particle cell entry (AID 1479150); conditions: outcome: dose series up to 57.1 µM unless noted
[18] = target: Alpha-galactosidase (Coffea arabica) (UniProt Q42656); test: Counterscreen for Glucocerebrosidase Inhibitors: qHTS Assay for Coffee Bean alpha-Galactosidase at pH 4.5 (AID 957; active = well fitted curve in the direction sought with a large enough effect; an effect the other way counts as inactive or inconclusive;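 also: plate controls were enzyme alone for no effect and no enzyme for full effect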)
Alpha-galactosidase (Coffea arabica), sequence (Q42656 whole entry, looked up): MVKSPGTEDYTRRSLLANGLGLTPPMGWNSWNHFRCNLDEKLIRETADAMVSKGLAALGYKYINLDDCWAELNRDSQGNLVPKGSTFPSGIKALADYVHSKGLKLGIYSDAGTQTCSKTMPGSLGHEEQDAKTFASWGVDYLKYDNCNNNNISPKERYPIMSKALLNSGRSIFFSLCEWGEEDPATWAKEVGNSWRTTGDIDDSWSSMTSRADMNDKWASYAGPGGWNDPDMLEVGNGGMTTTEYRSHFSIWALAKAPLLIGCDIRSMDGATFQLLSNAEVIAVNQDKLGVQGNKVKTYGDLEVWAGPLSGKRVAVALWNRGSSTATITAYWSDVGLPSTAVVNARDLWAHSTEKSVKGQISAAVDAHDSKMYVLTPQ
Summary of the method: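 Green coffee bean enzyme (2 nM final) was incubated with compounds (0.7 nM to 77 uM) and 4-methylumbelliferyl alpha-D-galactopyranoside (80 uM final) in 50 mM citric acid, 0.005% Tween-20, pH 4.5, 20 min at room temperature; AC50 from Hill fits.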

[19] = target: Alpha-galactosidase (Coffea arabica) (UniProt Q42656); test: Counterscreen for Glucocerebrosidase Inhibitors: qHTS Assay for Coffee Bean alpha-Galactosidase at pH 5.9 (AID 998; active = well fitted curve in the direction sought with a large enough effect; an effect the other way counts as inactive or inconclusive;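 also: plate controls were uninhibited enzyme for no effect and no-enzyme basal signal for full effect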)
Summary of the method: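 Green coffee bean enzyme (2 nM) with 4-methylumbelliferyl alpha-D-galactopyranoside (80 uM) in 50 mM citric acid, 0.005% Tween-20, pH 5.9, 20 min at room temperature; compounds 0.7 nM–77 uM. Stopped at pH 10, fluorescence Ex365/Em440; Hill-fit AC50.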

## CN[C@H]1CCc2cc(OC)c(OC)c(OC)c2-c2ccc(OC)c(=O)cc21
[1]
  Potency: inactive
[2]
  Potency: 5.4 nM (active)
[3]
  Potency: 17.2 nM (active)
[4]
  Potency: 38.3 nM (active)
[5]
  Potency: inactive
[6]
  activity change, negative = inhibition: -76.7%
[7]
  Potency: 171 nM (active)

## CCC[C@H](Nc1nc(-c2ccc(NC(=O)NCC)c(OC)c2)ncc1C)c1cccnc1
[1]
  Potency: 38.5 nM (active)
[2]
  Potency: 48.5 nM (active)
[3]
  Potency: 109 nM (active)
[6]
  activity change, negative = inhibition: -93.9%

## COc1cc(Nc2nc3ccccc3nc2NS(=O)(=O)c2ccc(NC(=O)c3ccc(C)c(OC)c3)cc2)cc(OC)c1
[1]
  Potency: 21700 nM (active)
[2]
  Potency: 13700 nM (active)
[3]
  Potency: 27300 nM (active)
[8]
  Potency: inactive
[9]
  Potency: inactive
[5]
  Potency: inactive
[6]
  Potency: inactive

## C#C[C@]1(O)CC[C@@H]2[C@@H]3CCc4cc(O)ccc4[C@H]3CC[C@@]21C
[1]
  Potency: 6850 nM (active)
[2]
  Potency: 3060 nM (active)
[3]
  Potency: 2170 nM (active)

## CCOC(=O)N1CCN([N+]([O-])=NOc2ccc([N+](=O)[O-])cc2C#N)CC1
[1]
  Potency: 10900 nM (active)
[2]
  Potency: inactive
[3]
  Potency: inactive

## Cn1cc(-c2cnn3c(N)c(Br)c([C@H]4CCCNC4)nc23)cn1
[1]
  Potency: 1220 nM (active)
[2]
  Potency: 1530 nM (active)
[3]
  Potency: 2730 nM (active)

## N#Cc1c(C2CCNCC2)cc(-c2c(O)cccc2OCC2CC2)nc1N
[1]
  Potency: 19300 nM (active)
[2]
  Potency: 8630 nM (active)
[3]
  Potency: 5440 nM (active)
[8]
  Potency: inactive
[9]
  Potency: 11200 nM (active)

## CO[C@H]1C[C@@H]2CC[C@@H](C)[C@@](O)(O2)C(=O)C(=O)N2CCCC[C@@H]2C(=O)O[C@H]([C@H](C)C[C@@H]2CC[C@H](OC(=O)C(C)(CO)CO)[C@H](OC)C2)CC(=O)[C@H](C)C=C(C)[C@@H](O)[C@@H](OC)C(=O)[C@H](C)C[C@H](C)C=CC=CC=C1C
[1]
  Potency: 12.2 nM (active)
[2]
  Potency: 27.3 nM (active)
[3]
  Potency: 15.3 nM (active)

## CCC1(O)CC2CN(CCc3c([nH]c4ccccc34)[C@@](C(=O)OC)(c3cc4c(cc3OC)N(C)C3[C@]45CCN4CC=C[C@@](CC)([C@@H](OC(C)=O)[C@]3(O)C(=O)OC)[C@H]45)C2)C1 (some centres not stated)
[10]
  Potency: 15800 nM (active)
[11]
  outcome: inactive
[1]
  Potency: 447 nM (active)
[2]
  Potency: 224 nM (active)
[3]
  Potency: 708 nM (active)

## CCCCCCOC(=O)N=C(N)c1ccc(NCc2nc3cc(C(=O)N(CCC(=O)OCC)c4ccccn4)ccc3n2C)cc1
[1]
  Potency: inactive
[2]
  Potency: inactive
[3]
  Potency: inactive

## COc1cc([C@@H]2c3cc4c(cc3[C@H](O)[C@H]3COC(=O)[C@@H]23)OCO4)cc(OC)c1OC
[12]
  parasite growth, % of DMSO control: 52.9%
[13]
  growth, % of control: 44.9%
[1]
  Potency: 193 nM (active)
[2]
  Potency: 344 nM (active)
[3]
  Potency: 1090 nM (active)
[4]
  Potency: 12100 nM (active)
[6]
  Potency: 1260 nM (active)
[7]
  Potency: 1710 nM (active)

## C=CC(=O)Nc1ccc2ncnc(Nc3ccc(OCc4cccc(F)c4)c(Cl)c3)c2c1
[1]
  Potency: 968 nM (active)
[2]
  Potency: 385 nM (active)
[3]
  Potency: 432 nM (active)
[6]
  Potency: inactive

## COc1cccc(Nc2c(C(N)=O)cnc3c(C)cc(S(=O)(=O)c4cccc(C(=O)N(C)C)c4)cc23)c1
[1]
  Potency: 21100 nM (active)
[2]
  Potency: 13300 nM (active)
[3]
  Potency: 16800 nM (active)
[5]
  Potency: inactive
[6]
  Potency: inactive

## Cc1nc(NC(=O)N2CCC[C@@H]2C(N)=O)sc1-c1ccnc(C(C)(C)C(F)(F)F)c1
[1]
  Potency: 10900 nM (active)
[2]
  Potency: inactive
[3]
  Potency: inactive

## COc1cc2cc(c1Cl)N(C)C(=O)CC(OC(=O)C(C)N(C)C(C)=O)C1(C)OC1C(C)C1CC(O)(NC(=O)O1)C(OC)C=CC=C(C)C2 (configuration not stated)
[1]
  Potency: inactive
[2]
  Potency: inactive
[3]
  Potency: inactive

## CC[C@]1(O)C[C@H]2CN(CCC3=c4ccccc4=N[C]3[C@@](C(=O)OC)(c3cc4c(cc3OC)N(C)[C@H]3[C@@](O)(C(N)=O)[C@H](O)[C@]5(CC)C=CCN6CC[C@]43[C@@H]65)C2)C1
[1]
  Potency: 38.5 nM (active)
[2]
  Potency: 10.9 nM (active)
[14]
  Potency: inactive
[15]
  outcome: inactive
[16]
  Potency: inactive
[17]
  outcome: inactive
[4]
  Potency: 76.4 nM (active)
[5]
  Potency: inactive
[7]
  Potency: 30.4 nM (active)

## O=c1cc(N2CCOCC2)oc2c(-c3ccccc3)cccc12
[18]
  outcome: inactive
[19]
  outcome: inactive
[10]
  Potency: inactive
[1]
  Potency: 15300 nM (active)
[2]
  Potency: inactive
[3]
  Potency: inactive
[5]
  Potency: inactive
[6]
  activity change, negative = inhibition: -24.5%

## Cn1cc(CNCC2CCN(c3ncc(C(=O)NO)cn3)CC2)c2ccccc21
[1]
  Potency: 685 nM (active)
[2]
  Potency: 485 nM (active)
[3]
  Potency: 1530 nM (active)
[6]
  Potency: inactive

## CCc1c2c(nc3ccc(O)cc13)-c1cc3c(c(=O)n1C2)COC(=O)[C@]3(O)CC
[1]
  Potency: 109 nM (active)
[2]
  Potency: 243 nM (active)
[3]
  Potency: 217 nM (active)
[6]
  activity change, negative = inhibition: -97.1%

## NC(=O)c1cccc(-c2cc(Nc3ccc(OC(F)(F)F)cc3)ncn2)c1
[1]
  Potency: inactive
[2]
  Potency: inactive
[3]
  Potency: inactive
[8]
  Potency: inactive
[5]
  Potency: 22400 nM (active)

## CC(=O)OCC(=O)[C@@]12OC(C)(C)O[C@@H]1C[C@H]1[C@@H]3C[C@H](F)C4=CC(=O)C=C[C@]4(C)[C@@]3(F)[C@@H](O)C[C@@]12C
[1]
  Potency: inactive
[2]
  Potency: inactive
[14]
  Potency: inactive
[15]
  outcome: inactive
[16]
  Potency: inactive
[17]
  outcome: inactive
[5]
  Potency: inactive
[6]
  Potency: inactive

## CCC(C=C[C@@H]1OC(=O)C=C[C@H]1C)=C[C@H](C)CC=CC(C)=C[C@@H](C)C(=O)[C@@H](C)[C@H](O)[C@@H](C)CC(C)=CC(=O)O
[1]
  Potency: 114 nM (active)
[2]
  Potency: 144 nM (active)
[3]
  Potency: 203 nM (active)

— PubChem BioAssay (NCATS)
